From PubChem BioAssay (NCATS)
Inconclusive results are not listed. Activity calls are given as the source filed them. Calls come from the whole dose curve; as a rule, active = well fitted inhibition curve with a large enough effect; inconclusive = small, poorly fitted or top-dose-only effect; inactive = flat fitted curve, though single readings scatter.

Target: Calcium and integrin-binding protein 1 (Homo sapiens) (UniProt Q99828)
Test: Primary qHTS for Identification of Calcium Integrin Binding Protein 1 (CIB1) Competitor (AID 1508620);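 note: GST tagged CIB1 binding a fluorescein labelled alphaIIb integrin peptide tracer; top concentration of the series differs between compounds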
Settings: CIB1-GST / FITC-alphaIIb peptide fluorescence polarization; series mostly up to 114 µM; activity change, negative = inhibition: at the top concentration
In short: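 CIB1-GST (1 uM final) and compound incubated 15 min at room temperature before adding FITC-alphaIIb peptide tracer (100 nM final). Competition for binding read by fluorescence polarization (ex 480, em 540) after another 15 min at room temperature.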
% is set by controls: 0 for no effect and ±100 for the full control effect.

Chain of Calcium and integrin-binding protein 1 (Homo sapiens) (Q99828 whole entry, looked up): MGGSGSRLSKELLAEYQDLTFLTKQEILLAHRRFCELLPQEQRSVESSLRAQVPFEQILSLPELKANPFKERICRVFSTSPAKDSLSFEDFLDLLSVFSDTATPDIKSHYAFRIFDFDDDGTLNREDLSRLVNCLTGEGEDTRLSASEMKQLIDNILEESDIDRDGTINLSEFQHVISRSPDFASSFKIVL

SMILES	activity change, negative = inhibition	Potency
C/C(=C\c1ccc2c(c1)OCCO2)C1Nc2cccc3cccc(c23)N1	8.92% (inactive)	
CC(=O)NC(c1cccs1)c1cc(F)c2cccnc2c1O (centres undefined)	-16.3% (inactive)	
Cc1ccc(NS(=O)(=O)c2cc3c(cc2Cl)CCC(=O)N3)cc1C		inactive
O=C(O)c1ccc(-c2noc(-c3cccc(Cl)c3)n2)cc1	0.425% (inactive)	
COC(=O)C1CCN(C(=O)c2ccc3c(c2)ncn3-c2cccc(C)c2)CC1	4.56% (inactive)	
Cc1ccc(OCCn2c(CCNC(=O)/C=C/c3ccccc3Br)nc3ccccc32)cc1	27.3% (inactive)	
CNc1oc(-c2ccc(F)cc2)nc1C#N	-0.387% (inactive)	
CNC(=O)C1CCN(c2nc(-c3ccc(Br)cc3)cs2)CC1	-0.533% (inactive)	
O=C(O)c1ccc(O)c2ncc(NC3CCNCC3)cc12	-4.19% (inactive)	
Fc1ccc(-c2ccc(CNc3nc(-c4ccccc4C(F)(F)F)nc4ccccc34)cc2)cc1	2.02% (inactive)	
O=C(OCC#CCSc1nnc(-c2cccc(F)c2)o1)c1ccc(F)cc1	2.26% (inactive)	
Cc1nnc(-c2cnn(C)c2N)n1CCCn1cccc1	1.25% (inactive)	
CSc1ccc(-c2cncc(NC(=O)c3cccs3)c2)cc1	-6.29% (inactive)	
CC(=O)Nc1sc2c(c1-c1cccc3[nH]ncc13)CCNC2	-1.12% (inactive)	
COc1cccc(C2c3c(ncn(-c4cccc(F)c4)c3=N)Oc3ccc4ccccc4c32)c1 (centres undefined)	8.78% (inactive)	
COc1cc2nc(Nc3ccccc3)nc(NC3CC3)c2cc1OC	-2.05% (inactive)	
CC(C)(C)NC(=O)Nc1nnc(-c2ccncc2)s1	-3.34% (inactive)	
CCOc1ccccc1-c1nnc2n1N=C(c1ccc(OC)c(OC)c1)CS2	-5.15% (inactive)	
Cc1ccc(CNc2ccc(N3CCNCC3)cc2)cc1	-8.02% (inactive)	
